Screening data from PubChem.
Cruzain Triton: qHTS Assay for Promiscuous and Specific Inhibitors of Cruzain (with detergent). Cruzipain (Trypanosoma cruzi), P25779. purified cruzain, Z-FR-AMC fluorescence, 0.01% Triton. Potency, µM, for the others: max response, negative = inhibition, most hits filed as inhibitors. actives 0.43% (n = 200,000). AID 1478, 2009;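 note: plate controls were neutral wells for no effect and buffer without enzyme for full effect; nearly all actives have a fitted effect of over 40% in size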
Target sequence (P25779 123-467 limits assumed): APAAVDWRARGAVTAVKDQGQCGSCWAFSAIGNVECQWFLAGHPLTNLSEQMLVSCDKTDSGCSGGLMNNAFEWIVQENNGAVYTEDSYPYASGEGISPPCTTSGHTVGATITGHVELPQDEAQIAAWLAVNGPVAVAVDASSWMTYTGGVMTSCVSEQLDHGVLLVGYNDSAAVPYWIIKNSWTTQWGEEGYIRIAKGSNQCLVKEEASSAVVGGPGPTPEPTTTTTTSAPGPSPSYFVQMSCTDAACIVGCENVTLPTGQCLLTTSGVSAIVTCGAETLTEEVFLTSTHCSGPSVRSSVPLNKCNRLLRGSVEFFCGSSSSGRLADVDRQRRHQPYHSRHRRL
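In this qHTS format, compounds are incubated with 1.5 nM cruzain for 15 min at room temperature before 2 uM Z-FR-AMC is added. Release of AMC is followed at 360/450 nm, and progress is taken as the 60 s fluorescence difference.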
Cruzain inh noDet: qHTS Assay for Promiscuous and Specific Inhibitors of Cruzain (without detergent); AID 1476, 2009; actives 2.3% (n = 200,000); Potency, µM, without a hit: max response, negative = inhibition, most hits filed as inhibitors; Cruzipain (Trypanosoma cruzi), P25779; purified cruzain, Z-FR-AMC fluorescence, no detergent;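 note: plate controls were enzyme without inhibitor for no effect and buffer without enzyme for full effect; nearly all actives have a fitted effect of over 40% in size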
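Detergent-free condition (0.00005% Triton X-100) in acetate buffer pH 5.5 with DTT. 1.5 nM enzyme and compound were pre-mixed 15 min, then 2 uM Z-FR-AMC substrate added; reaction progress from fluorescence change between first and third reads (60 s).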
An asterisk follows results filed as active; ? = inconclusive; ! = not active in a repeat. An excerpt weighted towards active compounds, which were near 2.6% of everything screened. Calls come from the whole dose curve; as a rule, active = well fitted curve in the direction sought with a large enough effect; inconclusive = small, poorly fitted or top-dose-only effect, or another doubt; inactive = no such curve, though single readings can be large; an effect the other way counts as inactive or inconclusive. Potency is the fitted concentration of half-maximal effect.

SMILES | Cruzain Triton | Cruzain inh noDet
COc1ccc(N2CCN(S(=O)(=O)CCNC(=O)c3c(F)cccc3Cl)CC2)cc1 | -1% | 10%
Cc1ccc(C(=O)c2cn(Cc3ccc(Cl)cc3)c3nc(C)ccc3c2=O)cc1 | -9% | -17%
COc1cccc(-n2c(SCC(=O)Nc3c(C)cc(C)cc3C)nc3c([nH]c4ccccc43)c2=O)c1 | -1% | -24%
C=CCCC(=O)Nc1nc(C)c(-c2csc(Nc3cccc(OC)c3)n2)s1 | -5% | 16µM*
CCCCNC(=O)c1cc2n(n1)C(C(F)(F)F)CC(c1ccccc1)N2 (stereo unspecified) | -2% | ?
O=c1c(O)c(-c2cc(O)c(O)c(O)c2)oc2cc(O)cc(O)c12 | ? | 13µM*
CCOc1ccc(/C=N/NC(=S)Nc2c(C)cccc2C)cc1 | -7% | -1%
CCC1CN(C(=O)Nc2ccccc2F)c2cc(C)ccc2O1 (stereo unspecified) | -3% | 11%
CC(=O)c1ccc(NC(=O)CCc2c(C)nc3cc(-c4ccc(Cl)cc4)nn3c2C)cc1 | -1% | -5%
O=S(=O)(O)c1cc(N=Nc2cccc3ccccc23)c(O)c2ncccc12 | 3.5µM* | -5%
Cc1ccc(N=C2NC(=O)/C(=C/c3cn(C)c4ccccc34)S2)cc1C | -5% | 13µM*
Cc1cc(C)c(-c2cc(NC(=O)COC(=O)c3ccc(C#N)cc3)n(-c3ccccc3)n2)cc1C | -6% | 16µM*
COc1ccc(CN(C(=O)Nc2ccccc2)c2ccccn2)cc1OC | -6% | 9%
COc1ccccc1CNC(=O)c1ccc2c(c1)N(Cc1c(F)cccc1Cl)C(=O)CS2 | -4% | ?
CCN(CC)S(=O)(=O)c1cc(C(=O)OCC(=O)c2ccc3c(c2)NC(=O)CO3)ccc1Cl | -4% | 3%
O=C(OCC1OC(n2ccc(=O)[nH]c2=O)C(O)C1OC(=O)c1ccccc1)c1ccccc1 (stereo unspecified) | 0% | 0%
Cc1ccc(C)c(NC(=O)c2cc(S(=O)(=O)N3CCN(c4cccc(Cl)c4)CC3)ccc2F)c1 | 1% | 7.9µM*
COCCCn1c(=N)c(C(=O)NCC2CCCO2)cc2c(=O)n3ccccc3nc21 (stereo unspecified) | 28µM* | ?
O=c1c(CCc2ccccc2)nc2cncnc2n1Cc1ccccc1 | 3% | 3.2µM*
Cn1cccc1C(=O)N1CCC[C@@]2(CCN(C(c3ccccc3)c3ccccc3)C2)C1 | 0% | 1%
CCOc1ccc(C(=O)N(Cc2nc(-c3cccc(C)c3)no2)C(C)C)cc1 | 4% | 26%
Oc1c(I)cc(Cl)c2cccnc12 | 2% | 13µM*!
FC(F)(F)c1cccc(N2Cc3ccccc3C2)c1 | -4% | -5%
COc1ccc(/C=N/NC(=O)COc2ccccc2-c2ccccc2)cc1 | -6% | 7%
COc1ccc(OC)c(S(=O)(=O)NCc2cccn2Cc2cccc(C)c2)c1 | -5% | -1%
SMILES | Cruzain Triton | Cruzain inh noDet
COc1ccc2c(c1)CCc1sc(NC(=O)c3ccc(C)cc3)nc1-2 | -6% | -8%
Cc1ccc(S(=O)(=O)NNC(=O)c2cc3cc4ccccc4nc3s2)cc1 | -14% | -5%
O=C(Cn1cc(SCc2ccc(Br)cc2)c2ccccc21)N1CCCCC1 | -5% | ?
COc1ccc(C=Nc2cccc3c(=O)[nH][nH]c(=O)c23)c2ccccc12 | -10% | 32µM*
CCc1ccccc1NC(=O)COc1ccc2c(=O)c(Oc3cc(C)ccc3C)coc2c1 | -5% | ?
Cc1nnc(N2C(=O)c3oc4ccccc4c(=O)c3C2c2ccc(C(C)(C)C)cc2)s1 (stereo unspecified) | 6% | 7%
COc1cc(C(CC(=O)Nc2cc(C)ccc2C)N2Cc3ccccc3C2=O)cc(OC)c1OC (stereo unspecified) | -3% | 14%
COc1ccc(Oc2ncc3nc(-c4cn(C)c5ccccc45)c(=O)n(C)c3n2)cc1 | 5% | 5%
COc1cc2ccccc2cc1C(=O)Nc1ccc2oc(-c3ccc(Cl)cc3)nc2c1 | 0% | -1%
c1ccc(-c2ccc(CN3C[C@@H]4C(c5ccccc5)C5(c6ccccc6)CC4(C5)[C@H]3c3ccccc3)cc2)cc1 (stereo partly specified) | 4% | 1%
O=C1c2cccc3cccc(c23)C(=O)N1c1nccs1 | -4% | 6%
Oc1csc(Cc2nc(-c3ccc4ccccc4c3)cs2)n1 | -4% | ?
COc1ccc(CNC(=O)CCc2c(C)nn(-c3ccc(N4CCCC4)nn3)c2C)c(OC)c1 | -2% | -13%
O=C(NCc1ccco1)c1ccc2c(c1)N(Cc1c(F)cccc1Cl)C(=O)c1ccccc1S2 | -3% | ?
Cc1ccc(CSCCNC(=O)/C=C/c2ccc(Cl)cc2)cc1 | 4% | 13µM*
Cc1cc(-c2ccccc2)c(C#N)c(SCC(N)=O)n1 | 0% | -5%
COC(=O)c1c(NC(=O)CCCOc2ccc(C)cc2)sc2c1C(C(=O)OC)CC2 (stereo unspecified) | -19% | ?
O=c1ccn(Cc2ccccc2)c(=O)n1Cc1ccccc1 | -4% | 3%
CCOc1ccc(NC(=O)C2CC(=O)NC(=Nc3ccc(Cl)c(Cl)c3)S2)cc1 (stereo unspecified) | ? | 10µM*
CNC(=S)N=Nc1c(O)[nH]c2ccc(C(C)C)cc12 | -8% | -1%
CCOC(=O)c1c(-c2ccccc2)oc2ccc(NS(=O)(=O)c3ccc(C)cc3C)cc12 | -1% | 16µM*
Cc1ccc(NC(=O)Cc2coc3c(C)c(C)ccc23)c(C)c1 | -4% | -21%
Cn1c(C(=O)NCCN2CCN(c3ccccc3F)CC2)cc2c(=O)n(C)c3ccccc3c21 | -4% | -10%
CCOc1cc(/C=N\NC(=O)Cn2nc([N+](=O)[O-])cc2C)ccc1OCc1cccc2ccccc12 | -1% | 13µM*
CCn1c(=O)c2c(O)cc(=O)oc2c2ccccc21 | -4% | -6%
SMILES | Cruzain Triton | Cruzain inh noDet
CCCCc1nnc(SCc2cc(=O)c3cc(F)ccc3[nH]2)n1C | 2% | -13%
CCCCCCN(CCCCCC)C(=O)Cc1c(-c2ccc(F)cc2)[nH]c2ccccc12 | -9% | 32µM*
Cc1c(Cl)cccc1NC(=O)CSc1ncc(S(=O)(=O)c2ccc(C(C)C)cc2)c(=O)[nH]1 | 28µM* | ?
COc1ccc(/C=C2\SC(=O)N=C2N)cc1 | 0% | 32µM*
O=C(CN1CCN(c2ccc(O)cc2)CC1)Nc1cc([N+](=O)[O-])ccc1Cl | -24% | 25µM*
Cc1ccc(-n2c(SCC(=O)Nc3ccc4c(c3)OCCO4)nc3c([nH]c4ccccc43)c2=O)cc1 | -7% | 25µM*
COc1ccc(Cn2c(=O)[nH]c3cc(C(=O)NCCC(C)C)ccc3c2=O)cc1 | 0% | 11%
Cc1cc(NC(=O)COC(=O)C(Cc2ccccc2)NC(=O)c2ccco2)no1 (stereo unspecified) | 28µM* | 25µM*
